Laboratory results: ChEMBL document CHEMBL4513216, “Probing the Open Global Health Chemical Diversity Library for Multistage-Active Starting Points for Next-Generation Antimalarials” (ACS Infect Dis, 2020)
Hit rate of the full screen: of about 69,000 compounds, about 8,600 (12%) showed an effect of 50% or more. The list comes from a sample in which strong results are over-represented; it also holds similar structures and randomly drawn compounds.

test system: Plasmodium berghei; assay: Screen against P. berghei liver stage (PbLuc), transformed with Luciferase, at 10uM; format: functional, HepG2; conditions: tested at 10 uM

SMILES | INHIBITION
CCN1CC(Oc2ccc(Cl)cc2)=NC(SCC(=O)c2ccccc2)=N1 | 55.5%
O=C(NCC1CCCO1)c1cc(Sc2ncccn2)ccn1 (stereo unspecified) | 32.8%
CC(=O)NCCNc1nc(-c2ccccn2)nc2c1c(C)nn2C | 39.1%
Cc1ccc(C2CSCCN2C(=O)NCc2cccnc2)cc1 (stereo unspecified) | 4.66%
CC(=O)N1CCN(c2cc(CCNC(=O)C(C)C)nc(C3CC3)n2)CC1 | 18.3%
CN(CC(N)=O)Cc1csc(-c2ccc(F)cc2)n1 | -0.991%
Cc1noc(Cl)c1CCC(=O)N1CCN(Cc2ccncc2)CC1 | 1.78%
N#CC1COCCN1C(=O)c1ccc2cc[nH]c2c1 (stereo unspecified) | 53.3%
Cn1c(C2CC2)nc2c1CCN(CC(=O)Nc1nccs1)C2 | 11.9%
Cn1nc2c(cc1=O)CN(CCN1CCCC1=O)CC2 | -7.35%
O=C(C1CCCC1)N1CCC(c2ncc3c(n2)CCNC3)C1 (stereo unspecified) | -32.2%
Cc1ccccc1OCCN1CCCC(c2cc(C(N)=O)[nH]n2)C1 (stereo unspecified) | 23.5%
Cc1ccc(CN2CCC3(CC(C(=O)NCC4CC4)=NO3)C2)s1 (stereo unspecified) | -117%
CCC(O)Cn1nc(-c2ccc(C(=O)O)cc2)cc1-c1ccc(F)cc1 (stereo unspecified) | 38.05%
COCC1CN(C(=O)c2cccn2C)Cc2c1cnn2CC1CC1 (stereo unspecified) | 31.7%
Cn1cc(CN2CCCC23CCN(C(=O)c2cccn2C)CC3)cn1 | 66%
CC(NC(=O)NC1CCN(Cc2ccccn2)CC1)c1ccco1 (stereo unspecified) | 36.8%
Cc1nc(C)c(C(=O)NCCNc2ncccc2C(F)(F)F)s1 | -36.3%
Cc1cc(S(=O)(=O)N2CCCc3cc(F)c(F)cc32)sc1C(=O)O | 33.7%

SMILES | INHIBITION
Cc1noc(CN2CCC(Cc3ccc(F)cc3)CC2)n1 | 57.2%
CC1(C)CN(CCC(=O)NCc2cccc(Cl)c2)CC[C@]1(C)O | 24.2%
CCc1cc(CN(C)C(=O)C2CC(=O)N(c3cccc(O)c3)C2)on1 (stereo unspecified) | 66.6%
CCc1noc(C(C)SCCS(C)(=O)=O)n1 (stereo unspecified) | 64.6%
O=C1CCCc2[nH]c(=O)c(C(=O)N3CCc4ccccc4C3)cc21 | 14.1%
CCN(CC)C(=O)CN1CCC2(C=Cc3cc(Cl)c(C)cc3O2)CC1 | 78.9%
Cc1ccc(S(=O)(=O)c2ncccc2CN2CCN(C)CC2)cc1 | 68.4%
CCc1cc(C(=O)N[C@@H]2CC[C@@H](N3CCOCC3)[C@@H]2O)no1 | 10.9%
CC1CCN(C(=O)c2cnn3c(-c4ccco4)ccnc23)CC1 | -82.6%
COc1ccc(C(=O)N2C[C@@H](CN3CCCC3)[C@@H](CO)C2)c(C)c1 | 34.9%
Cc1nn(C)c(C)c1S(=O)(=O)N1CC[C@H]2O[C@@H](C)C[C@H]2C1 | 17.4%
O=C(NCc1ccnc(OCC2CC2)c1)C1Cc2ccccc2O1 (stereo unspecified) | -39.6%
Cc1cc2nc(C(C)C)cc(NC(C)c3nncn3C)n2n1 (stereo unspecified) | 47.6%
Cc1occc1C(=O)NC1CCN(C(=O)Nc2cccnc2)CC1 | 46.3%
Cc1c(C)n(Cc2ccncc2)c2nc3c(c(N)c12)CCCC3 | 44.1%
CO[C@@H]1CCN(C(=O)Cc2ccsc2)[C@H]1Cc1cccnc1 | -41%
Cc1nc(CN2CCCC(NCCOc3cccc(C#N)c3)C2)no1 (stereo unspecified) | 0.914%
CCc1nc(C2CCCN2C(=O)CCc2nc(C(C)(C)C)no2)no1 (stereo unspecified) | 40.2%
CC(C)N1C(=O)CN(CCCO)CC1(C)C | -23%

SMILES | INHIBITION
CNC(=O)c1ccc(CNC(=O)c2ccc(Cl)cc2F)cc1 | -8.675%
Cc1cccc(C(C)(C)CNc2cn[nH]c(=O)c2Cl)c1 | -5.92%
CSc1ccc(C(=O)C2CCCN(C(=O)CCCn3cncn3)C2)cc1 (stereo unspecified) | 22.2%
CC(C)C(=O)N1CCc2c(CN(C)Cc3ccco3)cncc2C1 | -11.2%
CN(C)C(=O)CN(C)C(=O)c1csc(Br)c1 | -13.2%
CC1(C)O[C@@](C)([C@H]2CC3(CCN(c4cnccn4)CC3)CO2)CC[C@@H]1O | 30.55%
COc1ccc(CC(=O)Nc2cccnc2N2CCCC2)cc1OC | 4.71%
CCS(=O)(=O)NCC1Cn2nnc(-c3ccccc3)c2CO1 (stereo unspecified) | 54.4%
Cc1nc(C(C)C)sc1C(=O)NS(=O)(=O)c1ccc(C#N)cc1 | 39.5%
CCN(CC(F)(F)F)C(=O)C1CCCN(Cc2cscn2)C1 (stereo unspecified) | -116%
FC1(F)CCN(Cc2ccncc2)CC12CCN(c1cnccn1)C2 (stereo unspecified) | -13.2%
COCCN(Cc1ccc(F)cc1Cl)C(=O)c1ccncc1 | 21%
Cc1cccn2cc(C[S+]([O-])Cc3noc(C(C)C)n3)nc12 (stereo unspecified) | -9.51%
NC(=O)N1CC[C@H](O)[C@@H]1Cc1cccnc1 | 38.1%
CC(C)(C)c1cc(CNC(=O)c2cc(COc3ccccc3)[nH]n2)[nH]n1 | -47%
CC(=O)N1CCO[C@@H]2CN(C(=O)NCc3cccnc3)CC[C@@H]2C1 | 12.1%
COc1cccc(-c2n[nH]c3c2CN(C(=O)c2ccncc2)CC3)c1 | -4.91%
Cc1ncnc(NC(CC(C)(C)C)c2cccnc2)c1C (stereo unspecified) | 40.3%
